Here are results for 7 compounds from PubChem BioAssay (EPA / NIEHS).

Molecules are shown by their SMILES. Where a structure was tested more than once in an assay, its records may differ in their call. Active and inactive are the calls of the source. The calls were made as follows: active = hit-call score of the fitted dose curve at least 0.9, where 1 is the maximum; inactive = score below 0.9.

Read-out in experiment [1]: Human Leukocyte Antigen - DR isotype (HLADR), HLA-DRA (gene 3122)
The experiment in a line: BSK_CASM3C_HLADR: BioMAP Diversity Plus: CASM3C Assay for Human Leukocyte Antigen - DR isotype (HLADR) Biomarker Activity (AID 2283043).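 Also: cell-surface HLA-DR protein level quantified by ELISA.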 Particulars: primary human coronary artery smooth muscle cells; actives raise or lower the signal.

Read-out in experiment [2]: Monocyte Chemoattractant Protein-1 (MCP1), CCL2 (gene 6347)
Nature of the experiment: BSK_CASM3C_MCP1: BioMAP Diversity Plus: CASM3C Assay for Monocyte Chemoattractant Protein-1 (MCP1) Biomarker Activity (AID 2283046). The following applies: primary human coronary artery smooth muscle cells; actives raise or lower the signal.

Experiment [3] is described as follows: BSK_CASM3C_Proliferation: Cell Proliferation Assessment in the BioMAP Diversity Plus: CASM3C Assay (AID 2283047).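 Also: sulforhodamine B total protein stain as relative cell number at 560 nm; sub-confluent cells exposed 48 h before staining; fitted both ways against DMSO so gain or loss of cell number.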 The following applies: primary human coronary artery smooth muscle cells.
Read-out in experiment [4]: Tissue Factor, F3 (gene 2152)
The experiment in a line: BSK_CASM3C_TissueFactor: BioMAP Diversity Plus: CASM3C Assay for Tissue Factor Biomarker Activity (AID 2283052).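 Also: cell surface tissue factor protein level read by ELISA.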 Particulars: primary human coronary artery smooth muscle cells; actives raise or lower the signal.

Read-out in experiment [5]: Interferon-gamma inducible Protein 10 (IP10), CXCL10 (gene 3627)
Nature of the experiment: BSK_hDFCGF_IP10: BioMAP Diversity Plus: hDFCGF Assay for Interferon-gamma inducible Protein 10 (IP10) Biomarker Activity (AID 2283053). The following applies: primary human foreskin fibroblasts; actives raise or lower the signal. The method, boiled down: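 ELISA read-out of IP-10 (CXCL10) from primary human skin fibroblasts, 24 h after compound addition. Gain or loss of signal versus DMSO baseline, bidirectional curve fitting.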

Read-out in experiment [6]: Epidermal growth factor receptor (EGFR), EGFR (gene 1956)
Nature of the experiment: BSK_hDFCGF_EGFR: BioMAP Diversity Plus: hDFCGF Assay for Epidermal growth factor receptor (EGFR) Biomarker Activity (AID 2283057). Particulars: primary human foreskin fibroblasts; actives raise or lower the signal. The gist of the method: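 ELISA readout of EGFR on human dermal fibroblasts (primary foreskin cells), 24 h post-dosing; bidirectional curve fit vs DMSO baseline, gain or loss of signal scored.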

Read-out in experiment [7]: Interleukin-8 (IL8), CXCL8 (gene 3576)
The experiment in a line: BSK_hDFCGF_IL8: BioMAP Diversity Plus: hDFCGF Assay for Interleukin-8 (IL8) Biomarker Activity (AID 2283058). Particulars: primary human foreskin fibroblasts; actives raise or lower the signal. The gist of the method: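 IL-8 levels read by ELISA at 24 hours after dosing human skin fibroblast cultures. Parallel SRB staining assessed overt cytotoxicity, and gain or loss of signal was fitted against DMSO control.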

Experiment [8] in a line: BSK_hDFCGF_Proliferation: Cell Proliferation Assessment in the BioMAP Diversity Plus: hDFCGF Assay (AID 2283059).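 Also: curves fitted for both rise and fall of signal versus DMSO baseline.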 Particulars: primary human foreskin fibroblasts. The gist of the method:
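Total protein read at 560 nm after 0.1% SRB staining of TCA-fixed human skin fibroblasts, […]. Activity is fitted in both directions relative to DMSO as baseline.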

Experiment [9] is described as follows: BSK_hDFCGF_SRB: Viability Assessment in the BioMAP Diversity Plus: hDFCGF Assay (AID 2283061).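 Also: cells exposed to compound for 24 h before the read.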 Particulars: primary human foreskin fibroblasts. The method, boiled down: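 Viability was read as total protein: after 10% TCA fixation, wells were stained with 0.1% sulforhodamine B and read at 560 nm. Primary human foreskin fibroblasts were dosed for 24 h, with bidirectional fitting versus DMSO.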

Read-out in experiment [10]: TIMP metallopeptidase inhibitor 1 (TIMP1), TIMP1 (gene 7076)
The experiment in a line: BSK_hDFCGF_TIMP1: BioMAP Diversity Plus: hDFCGF Assay for TIMP metallopeptidase inhibitor 1 (TIMP1) Biomarker Activity (AID 2283062). The following applies: primary human foreskin fibroblasts; actives raise or lower the signal. The method, boiled down:
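TIMP-1 measured by ELISA 24 h after chemical dosing of primary human skin fibroblasts, with gain or loss fitted relative to DMSO. Parallel SRB staining (560 nm) monitored overt cytotoxicity.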

Read-out in experiment [11]: Monokine induced gamma interferon (MIG), CXCL9 (gene 4283)
The experiment in a line: BSK_hDFCGF_MIG: BioMAP Diversity Plus: hDFCGF Assay for Monokine induced gamma interferon (MIG) Biomarker Activity (AID 2283063). Particulars: primary human foreskin fibroblasts; actives raise or lower the signal. The gist of the method: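 Human primary foreskin fibroblasts in the hDFCGF system, exposed to test chemical for 24 h; MIG measured by ELISA. Bidirectional curve fitting against DMSO negative control as activity baseline.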

Read-out in experiment [12]: Matrix Metallopeptidase 1 (MMP1), MMP1 (gene 4312)
Nature of the experiment: BSK_hDFCGF_MMP1: BioMAP Diversity Plus: hDFCGF Assay for Matrix Metallopeptidase 1 (MMP1) Biomarker Activity (AID 2283064). The following applies: primary human foreskin fibroblasts; actives raise or lower the signal. The method, boiled down:
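MMP1 levels quantified by ELISA 24 h after dosing human dermal fibroblast cultures, with parallel SRB total-protein staining for overt cytotoxicity. Data fitted in both directions against DMSO baseline.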

Read-out in experiment [13]: Vascular cell adhesion molecule 1 (VCAM1), VCAM1 (gene 7412)
The experiment in a line: BSK_hDFCGF_VCAM1: BioMAP Diversity Plus: hDFCGF Assay for Vascular cell adhesion molecule 1 (VCAM1) Biomarker Activity (AID 2283065).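 As to AC50: VCAM-1 protein level quantified by ELISA after 24 h chemical exposure.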 The following applies: primary human foreskin fibroblasts; actives raise or lower the signal. The method, boiled down: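 ELISA readout of VCAM-1 on human dermal fibroblast primary cultures, 24 h after chemical exposure. Gain or loss of signal fitted in both directions against DMSO baseline.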

Read-out in experiment [14]: Plasminogen activator inhibitor-1 (PAI1), SERPINE1 (gene 5054)
The experiment in a line: BSK_hDFCGF_PAI1: BioMAP Diversity Plus: hDFCGF Assay for Plasminogen activator inhibitor-1 (PAI1) Biomarker Activity (AID 2283066). The following applies: primary human foreskin fibroblasts; actives raise or lower the signal. The gist of the method: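 ELISA readout of PAI-1 from primary human skin fibroblast cultures, 24 h after compound addition. Gain or loss of signal was fitted bidirectionally against DMSO baseline.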

Read-out in experiment [15]: Interferon-gamma inducible Protein 10 (IP10), CXCL10 (gene 3627)
Nature of the experiment: BSK_KF3CT_IP10: BioMAP Diversity Plus: KF3CT Assay for Interferon-gamma inducible Protein 10 (IP10) Biomarker Activity (AID 2283068). The following applies: primary human keratinocytes with fibroblasts; actives raise or lower the signal. The gist of the method: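 Human keratinocyte plus foreskin fibroblast primary co-culture exposed to test chemical for 24 h; IP-10 measured by ELISA. Concentration-response fitted bidirectionally against DMSO control as baseline.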

Read-out in experiment [16]: Transforming growth factor beta 1 (TGFb1), TGFB1 (gene 7040)
Nature of the experiment: BSK_KF3CT_TGFb1: BioMAP Diversity Plus: KF3CT Assay for Transforming growth factor beta 1 (TGFb1) Biomarker Activity (AID 2283072). The following applies: primary human keratinocytes with fibroblasts; actives raise or lower the signal. The gist of the method:
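Read-out: ELISA for TGF-b1 in keratinocyte/foreskin fibroblast human skin co-culture, 24 h after dosing; bidirectional curve fit vs DMSO baseline; gain or loss of signal scored.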

Read-out in experiment [17]: urokinase plasminogen activator (uPA), PLAU (gene 5328)
The experiment in a line: BSK_KF3CT_uPA: BioMAP Diversity Plus: KF3CT Assay for urokinase plasminogen activator (uPA) Biomarker Activity (AID 2283075). Particulars: primary human keratinocytes with fibroblasts; actives raise or lower the signal. The method, boiled down:
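ELISA read-out of uPA 24 h after dosing human skin keratinocytes co-cultured with foreskin fibroblasts. Signal change fitted both ways relative to DMSO; sulforhodamine B on parallel cultures marks overt cytotoxicity.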

Read-out in experiment [18]: CD40, CD40 (gene 958)
The experiment in a line: BSK_LPS_CD40: BioMAP Diversity Plus: LPS Assay for CD40 Biomarker Activity (AID 2283076). Particulars: primary human HUVEC with PBMC; actives raise or lower the signal. The gist of the method:
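In the LPS system of human endothelial cells with peripheral blood mononuclear cells, CD40 levels were read by ELISA 24 h post-treatment. Signal changes in either direction were fitted against the DMSO baseline, with parallel SRB protein staining.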

A short description of experiment [19]: BSK_LPS_SRB: Viability Assessment in the BioMAP Diversity Plus: LPS Assay (AID 2283079).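 Also: total protein by sulforhodamine B absorbance as a cytotoxicity measure; measured one day after compound addition.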 Particulars: primary human HUVEC with PBMC. The gist of the method:
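SRB viability endpoint: cells fixed with 10% TCA, stained with 0.1% SRB, read at 560 nm, 24 h post-dose. HUVEC/PBMC co-culture; signal change in either direction scored relative to DMSO.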

Read-out in experiment [20]: Macrophage colony-stimulating factor (MCSF), CSF1 (gene 1435)
The experiment in a line: BSK_LPS_MCSF: BioMAP Diversity Plus: LPS Assay for Macrophage colony-stimulating factor (MCSF) Biomarker Activity (AID 2283083). Particulars: primary human HUVEC with PBMC; actives raise or lower the signal. The method, boiled down: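 Bidirectional fitting against DMSO was applied to M-CSF levels read by ELISA at 24 h post-dose. The system pairs human umbilical vein endothelium with peripheral blood mononuclear cells; parallel SRB staining tracked cytotoxicity.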

`CC1(C)[C@H](C(=O)O[C@H](C#N)c2cccc(Oc3ccccc3)c2)[C@@H]1C=C(Br)Br`: the AC50 in [1] is 11.1 µM (active). Besides, the result in experiment [1], in experiment [2], in [3], in experiment [4], in [5] and in experiment [6] was inactive. The outcome in [7], in experiment [8], in experiment [9], in experiment [10], in [11] and in experiment [12] was inactive. Besides, the outcome in [13], in experiment [14], in experiment [15], in experiment [16], in experiment [17] and in experiment [18] was inactive. Moreover, the result in experiment [19] and in [20] was inactive.

`O=[N+]([O-])c1ccc(Cl)cc1`: the result in [1], in experiment [2], in [3], in [4], in experiment [5] and in experiment [6] was inactive. For the same compound, the result in experiment [7], in experiment [8], in experiment [9], in experiment [10], in experiment [11] and in experiment [12] was inactive. The outcome in experiment [13], in [14], in experiment [15], in [16], in [17] and in experiment [18] was inactive. The result in experiment [19] and in experiment [20] was inactive.

Take `CCc1cc(C)cc(CC)c1-c1c(OC(=O)C(C)(C)C)n2n(c1=O)CCOCC2`: the concentration at half-maximal activity (AC50) in [1] was 3.97 µM (active); in experiment [3] it was 20 µM (active); in [4], 8.26 µM (active); in experiment [8], 25.2 µM (active); in experiment [9], 31.5 µM (active); in [14], 3.97 µM (active). In addition, the concentration at half-maximal activity (AC50) in experiment [16] is 20 µM (active). For the same compound, the outcome in experiment [2], in [5], in experiment [6], in experiment [7], in experiment [10] and in experiment [11] was inactive. The result in experiment [12], in experiment [13], in experiment [15], in [17], in experiment [18] and in [19] was inactive. For the same compound, the result in experiment [20] was inactive.

On to `Oc1cc(Cl)ccc1Cl`, for which the outcome in [1], in experiment [2], in [3], in experiment [4], in experiment [5] and in [6] was inactive. Moreover, the result in experiment [7], in experiment [8], in experiment [9], in experiment [10], in [11] and in experiment [12] was inactive. The outcome in [13], in experiment [14], in [15], in [16], in experiment [17] and in [18] was inactive. In addition, the outcome in experiment [19] and in experiment [20] was inactive.

As to `COc1ccc(CO)cc1`, the result in experiment [1], in experiment [2], in experiment [3], in [4], in experiment [5] and in experiment [6] was inactive. Further, the result in experiment [7], in [8], in experiment [9], in [10], in experiment [11] and in experiment [12] was inactive. Also, the outcome in experiment [13], in experiment [14], in experiment [15], in experiment [17], in experiment [18] and in experiment [19] was inactive. In addition, in [20], the result was inactive.

On to `O=C(CCl)c1ccccc1`, for which the AC50 is 6.84 µM (active) in experiment [1]; 12.5 µM (active) in experiment [2]; 2.44 µM (active) in experiment [3]; 4.64 µM (active) in [5]; 7.52 µM (active) in [7]; 1.4 µM (active) in experiment [8]. Besides, the AC50 in [9] was 4.74 µM (active); in experiment [10], 5.12 µM (active); in experiment [11] it was 6.78 µM (active); in experiment [12], 9.79 µM (active); in experiment [13], 2.56 µM (active); in experiment [14] it was 6.44 µM (active). The AC50 in experiment [15] is 13.8 µM (active); in [16] it was 25.7 µM (active); in [17], 30 µM (active); in [18], 4.58 µM (active); in [19], 15.2 µM (active); in experiment [20], 4.37 µM (active). For the same compound, the outcome in [4] and in experiment [6] was inactive.

Turning to `Clc1ccc(-c2ccccc2)cc1`, the result in [1], in experiment [2], in experiment [3], in [4], in [5] and in experiment [6] was inactive. Further, the result in [7], in experiment [8], in experiment [9], in experiment [10], in experiment [11] and in experiment [12] was inactive. Besides, the outcome in experiment [13], in experiment [14], in experiment [15], in experiment [16], in experiment [17] and in experiment [18] was inactive. Also, the result in experiment [19] and in experiment [20] was inactive.

The AC50 is the midpoint of the concentration-response curve, whichever way the signal moves.
